Drawing on PubChem BioAssay (EPA / NIEHS), this text covers outcome and AC50 for 18 compounds.

Inconclusive results are not listed. Activity calls are given as the source filed them. Rule for the calls: active = hit-call score of the fitted dose curve at least 0.9, where 1 is the maximum; inconclusive = response in the unintended direction; inactive = score below 0.9.

Read-out in the experiment: xenobiotic metabolism (CYP2C9), CYP2C9 (gene 1559)
In words: CLD_CYP2C9_6hr: CellzDirect (CLD) Gene Expression Assay for xenobiotic metabolism (CYP2C9) at 6 hours (AID 2283664). The method, then:
CLD_6hr is a cell-based, multiplexed-readout assay that uses hepatocyte, a human liver primary cell, with measurements taken at 6 hours after chemical dosing in a 96-well plate.CLD_CYP2C9_6hr is one of 16 assay component(s) measured or calculated from the CLD_6hr assay. It is designed to make measurements of mRNA induction, a form of inducible reporter, as detected with chemiluminescence signals by Quantitative Nuclease Protection Assay (qNPA) technology.Data from the assay component CLD_CYP2C9_6hr was analyzed at the endpoint, CLD_CYP2C9_6hr, in the positive analysis fitting direction relative to DMSO as the negative control and baseline of activity. Using a type of inducible reporter, gain-of-signal activity can be used to understand changes in the reporter gene as they relate to the gene CYP2C9. Furthermore, this assay endpoint can be referred to as a primary readout. To generalize the intended target to other relatable targets, this assay endpoint is annotated to the cyp intended target family, where subfamily is xenobiotic metabolism.
Human hepatocyte cultures were treated daily for two consecutive days with fresh dosing solutions containing appropriate concentrations of the 320 ToxCast chemicals (chemical identities were blinded to CellzDirect and other ToxCast collaborators), vehicle control (0.2% DMSO), and positive control inducers as summarized in Table 1. Due to the large number of treatment groups and chemicals examined, the ToxCast chemicals were divided into two groups (spanning two independent cultures of hepatocytes from separate donor preparations (Hu778: ToxCast plates 1 and 2; Hu776: ToxCast plates 3 and 4). Each preparation of human hepatocyte cultures was treated with respective vehicle control, medium only control, set of six positive controls/reference chemicals for the five hepatic receptor pathways, and a subset of eight of the ToxCast chemicals (indoxacarb, pyrithiobac-sodium, norflurazon, cyhalofop-butyl, methomyl, thiram, acetochlor, and propiconazole). These replicate data, coupled with internal replicates designed within the blinded ToxCast chemical library, provided additional data to evaluate interindividual differences between hepatocyte preparations and their potential impact on chemical profiles.Cell morphology and integrity were evaluated using phase-contrast microscopy as an indicator of hepatocyte cell health (Tyson & Green, 1987). Cultures for each treatment group (i.e., media, vehicle [0.2% DMSO], positive control inducers [multiple concentrations], and the ToxCast chemicals [multiple concentrations]) were observed and cell morphology was assessed relative to vehicle control cultures at each harvest time point (0, 6, 24, or 48 h). […] Images were evaluated at the conclusion of the study to assess changes in cell integrity and account for the effects of chemical exposure on uncharacteristic changes in concentration-dependent gene expression profiles. The results from these determinations of apparent cytotoxicity were annotated (yes/no) alongside the corresponding qNPA data for reference.At the conclusion of each treatment period, hepatocyte cultures (96-well) were washed with 1 volume of HBSS, lysed by addition of 25 ul ArrayPlate lysis buffer (HTG, Tucson, AZ), and 70 ul/well of Denaturation Oil, denatured by incubation at 95C for 10 min, and frozen at approximately -70C until analysis by nuclease protection assay (qNPA) (Roberts et al., 2007). For qNPA analysis, cell lysates were thawed at 50C for approximately 30 min, qNPA probes were added, and samples were incubated at 95C for 10 min to begin the detection process by denaturing the target RNA, dissociating the duplexes and secondary structure hybridization. At the conclusion of the hybridization period, S1 nuclease reagent was added to each sample to digest all nonprotected nucleotides at 50C for 60-90 min. […]
Regarding `CC1(C)C(C=C(Cl)Cl)C1C(=O)OCc1cccc(Oc2ccccc2)c1` (stereo not drawn), the outcome was inactive.
As to `CCCOC(=O)NCCCN(C)C`, the compound was called inactive.
Take `CCCCCOC(=O)COc1cc(N2C(=O)C3=C(CCCC3)C2=O)c(F)cc1Cl`: the compound was called inactive.
In the case of `CCCCC(CC)CN1C(=O)C2C3C=CC(C3)C2C1=O` (stereo not drawn), the compound was classed as inactive.
For the compound `CCCN(CCC)C(=O)SCC`, the result was inactive.
With `CCOC(=O)C(C)Oc1ccc(Oc2cnc3cc(Cl)ccc3n2)cc1` (stereo not drawn), the result was inactive.
On to `CC(C)(C)[C@@H](O)[C@@H](Cc1ccc(Cl)cc1)n1cncn1`, for which the compound was called inactive.
Still for that read-out and setting: next, `C#CCOC(=O)[C@@H](C)Oc1ccc(Oc2ncc(Cl)cc2F)cc1`: “inactive”; `CC(C)(c1ccc(O)cc1)c1ccc(O)cc1`: “inactive”; `COc1nc(C)nc(NC(=O)NS(=O)(=O)c2ccccc2OCCCl)n1`: “inactive”.
In the case of `CCC(O)=C1C(=O)CC(C(=O)O)CC1=O` (stereo not drawn), the call was inactive.
For the compound `CCCCOC(=O)[C@@H](C)Oc1ccc(Oc2ccc(C(F)(F)F)cn2)cc1`, the outcome was inactive.
As for `COC(=O)c1ccccc1S(=O)(=O)NC(=O)Nc1nc(OC(F)F)cc(OC(F)F)n1`, the compound was classed as inactive.
`N#CSCSc1nc2ccccc2s1`: the concentration at half-maximal activity (AC50) was 36.1 µM (active).
In the case of `COCCO`, the outcome was inactive.
For `S=C(S)NCCNC(=S)S.[Mn+2].[S-]C([S-])=NCCN=C([S-])[S-].[Zn+2]`, the outcome was inactive.
As for `CCOC(=O)COc1cc(-n2ncc(C(F)(F)F)c(C)c2=O)c(F)cc1Cl`, the outcome was inactive.
Turning to `COC(=O)CSc1cc(N=c2sc(=O)n3n2CCCC3)c(F)cc1Cl`, the outcome was inactive.
